# Values joined by “and” are separate entries in the source; they are usually repeats but may differ in a detail not shown here. Identical values can stand only once. Out of some 2,000 compounds screened, about 100 (5%) were called active. Cut-off read from the data, not from the text of the source: active = z-score above about 2; inactive = the rest. The entries come from a sample that favours actives as a whole.
# Experiment: supercomplex reporter luminescence per Hoechst cell count – Hoechst nuclei count (AID 1645838);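 note: control cybrid cells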;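 for z-score: higher means more mitochondrial supercomplex formation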
# Conditions: Cells, luminescence/Hoechst cell count ratio; for z-score: stronger effect = higher value; for cell count: measured here: cell number, Hoechst nuclei count
# [1] = library stock concentration (final well concentration not given) 80 uM
# [2] = library stock concentration (final well concentration not given) 400 uM
# [3] = library stock concentration (final well concentration not given) 2 mM
# [4] = library stock concentration (final well concentration not given) 10 mM
# [5] = library stock concentration (final well concentration not given) 46 uM
# [6] = library stock concentration (final well concentration not given) 278 uM
# [7] = library stock concentration (final well concentration not given) 1.67 mM
compound,measurement,setting,value
CC1CN(CC(=O)Nc2ccc3c(c2)Cc2cccc(-c4cc(=O)cc(N5CCOCC5)o4)c2S3)CC(C)O1 (stereo not given),z-score,[1],-0.376 (inactive)
same,z-score,[2],-0.656 (inactive)
same,z-score,[3],0.69 (inactive)
same,z-score,[4],4.45 (active)
same,cell count,[1],6150
same,cell count,[2],6090
same,cell count,[3],4680
same,cell count,[4],1840
O=c1cc(-c2cccc3c2Sc2ccccc2S3)oc(N2CCOCC2)c1,z-score,[5],-0.163 (inactive)
same,z-score,[1],-0.486 (inactive)
same,z-score,[6],-0.0765 (inactive)
same,z-score,[2],-0.335 (inactive)
same,z-score,[7],-0.27 (inactive)
same,z-score,[3],-0.523 (inactive)
same,z-score,[4],0.302 (inactive) and 0.32 (inactive)
same,cell count,[5],6030
same,cell count,[1],4590
same,cell count,[6],5590
same,cell count,[2],4700
same,cell count,[7],5740
same,cell count,[3],4720
same,cell count,[4],3610 and 4370
CCCCCCCCCCCCCCCCCCCCCC(=O)NCCO,z-score,,0.434 (inactive)
same,cell count,,5500
O=C(O)CCC/C=C\C[C@H]1[C@@H](/C=C/[C@@H](O)CCc2ccccc2)[C@H](O)C[C@@H]1O,z-score,,-0.319 (inactive)
same,cell count,,5160
CCCCCC(=O)Nc1c(C)cc(Br)cc1C,z-score,[1],0.207 (inactive)
same,z-score,[2],0.413 (inactive)
same,z-score,[3],-0.729 (inactive)
same,z-score,[4],-0.28 (inactive)
same,cell count,[1],4910
same,cell count,[2],4850
same,cell count,[3],5330
same,cell count,[4],4660
O=C(CCCCc1ccccc1)C(F)(F)C(F)(F)F,z-score,,-0.184 (inactive)
same,cell count,,5310
CC(=O)N[C@@H](CSC/C=C(\C)CC/C=C(\C)CC/C=C(\C)CCC=C(C)C)C(=O)O,z-score,,1.41 (inactive)
same,cell count,,5420
CCC(CO)Nc1nc(NCc2ccccc2)c2ncn(C(C)C)c2n1 (stereo not given),z-score,[1],-0.719 (inactive)
same,z-score,[2],-0.53 (inactive)
same,z-score,[3],-0.509 (inactive)
same,z-score,[4],0.143 (inactive)
same,cell count,[1],5300
same,cell count,[2],4780
same,cell count,[3],4590
same,cell count,[4],3210
NC(=O)c1cnc(NCCc2ccc(O)c(Cl)c2)nc1NCc1ccccc1,outcome,library stock 10 mM,inactive; censored for cell count
same,z-score,[5],-1.13 (inactive)
same,z-score,[6],-0.967 (inactive)
same,z-score,[7],6.17 (active)
same,cell count,[5],7430
same,cell count,[6],6770
same,cell count,[7],1590
Cn1cnc2c(NCc3ccccc3)nc(NCCO)nc21,z-score,,0.158 (inactive)
same,cell count,,4830
CC(O)C(O)C1CNc2nc(N)[nH]c(=O)c2N1 (stereo not given),outcome,library stock 10 mM,inactive; censored for cell count
same,z-score,[1],-0.395 (inactive)
same,z-score,[2],-0.667 (inactive)
same,z-score,[3],-0.491 (inactive)
same,cell count,[1],5380
same,cell count,[2],5520
same,cell count,[3],4750
C#C[C@]1(O)CC[C@@H]2[C@@H]3CCc4cc(O)ccc4[C@@H]3CC[C@@]21C,z-score,[1],-0.386 (inactive)
same,z-score,[2],-0.396 (inactive)
same,z-score,[3],-0.217 (inactive)
same,z-score,[4],-0.397 (inactive)
same,cell count,[1],5910
same,cell count,[2],5660
same,cell count,[3],5810
same,cell count,[4],5370
C[C@H](CCCO)[C@H]1CC[C@H]2[C@@H]3[C@H](O)C[C@H]4C[C@H](O)CC[C@]4(C)[C@H]3C[C@H](O)[C@]12C,z-score,,-0.0135 (inactive)
same,cell count,,5570
O=C(Nc1cccc(Br)c1)c1cccc(S(=O)(=O)N2CCCCCC2)c1,z-score,[5],-0.0641 (inactive)
same,z-score,[6],0.273 (inactive)
same,z-score,[7],0.0446 (inactive)
same,z-score,[4],-0.0353 (inactive)
same,cell count,[5],6460
same,cell count,[6],6210
same,cell count,[7],6270
same,cell count,[4],5890
O=C(O)c1cccc(S(=O)(=O)N2CCc3ccccc3C2)c1,z-score,[1],-0.371 (inactive)
same,z-score,[2],0.24 (inactive)
same,z-score,[3],-0.13 (inactive)
same,z-score,[4],0.0481 (inactive)
same,cell count,[1],5540
same,cell count,[2],4830
same,cell count,[3],5230
same,cell count,[4],4980
CC(=NNC(=O)c1cccc(S(=O)(=O)N2CCOCC2)c1)c1cc(Cl)ccc1O,outcome,library stock 278 µM,inactive; censored for cell count
same,z-score,[5],-0.349 (inactive)
same,z-score,[7],3.11 (active)
same,z-score,[4],3.02 (active)
same,cell count,[5],7290
same,cell count,[7],2520
same,cell count,[4],1770
O=C(O)CCCCCC[C@@H]1[C@@H](CC[C@@H](O)CCc2cccc(C(F)(F)F)c2)[C@H](O)C[C@@H]1O,z-score,,-0.0245 (inactive)
same,cell count,,4710
COc1ccc(-c2nc3cc(F)ccc3s2)cc1OC,z-score,,-0.706 (inactive)
same,cell count,,5090
O=C(O)/C=C/c1ccc(O)c(O)c1,z-score,,-0.483 (inactive)
same,cell count,,5860
COc1ccc(/C=C/C(=O)Nc2c(O)cccc2C(=O)O)cc1OC,z-score,,-0.476 (inactive)
same,cell count,,5390
O=C(/C=C/c1cccc(C(=O)NO)c1)NO,z-score,,3.39 (active)
same,cell count,,4470
CCCCCCCCCC(=O)N[C@@H](CN1CCOCC1)[C@@H](O)c1ccccc1,z-score,,0.0636 (inactive)
same,cell count,,5620
CO[C@H]1C[C@@H]2CC[C@@H](C)[C@@](O)(O2)C(=O)C(=O)N2CCCC[C@H]2C(=O)O[C@H]([C@@H](C)C[C@@H]2CC[C@@H](O)[C@H](OC)C2)CC(=O)[C@H](C)/C=C(\C)[C@@H](O)[C@@H](OC)C(=O)[C@H](C)C[C@H](C)/C=C/C=C/C=C/1C,z-score,,2.24 (active)
same,cell count,,4010
COC1C[C@@H]2CCC(C)[C@@](O)(O2)C(=O)C(=O)N2CCCC[C@@H]2C(=O)O[C@@H](C(C)CC2CCC(n3cnnn3)C(OC)C2)CC(=O)C(C)C=C(C)C(O)C(OC)C(=O)C(C)CC(C)C=CC=CC=C1C (stereo not given in full),z-score,[1],0.366 (inactive)
same,z-score,[2],0.334 (inactive)
same,z-score,[3],0.739 (inactive)
same,z-score,[4],1.14 (inactive)
same,cell count,[1],4410
same,cell count,[2],4360
same,cell count,[3],4240
same,cell count,[4],3590
COC1CC2CCC(C)C(O)(O2)C(=O)C(=O)N2CCCCC2C(=O)OC(C(C)CC2CCC(O)C(OC)C2)CC(=O)C(C)C=C(C)C(O)C(OC)C(=O)C(C)CC(C)C=CC=CC=C1C (stereo not given),z-score,[1],0.756 (inactive)
same,z-score,[2],0.731 (inactive)
same,z-score,[3],1.2 (inactive)
same,z-score,[4],1.21 (inactive)
same,cell count,[1],2980
same,cell count,[2],3130
same,cell count,[3],2660
same,cell count,[4],2720

# Source: PubChem BioAssay AID1645838 (ICCB-Longwood Screening Facility, Harvard Medical School, 2021)
